Tests used:
Test in all cases: area under confluence curve of osimertinib + compound combination regimen (DTP regrowth); compare to osimertinib-only DTP control AUC of the same experiment (AUC (confluence x time, arbitrary))
[1] = system: PC9
Summary of the method: (§1)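 The area under the IncuCyte confluence–time curve, calculated in Prism and taken as the median of triplicates where available, is the value reported. It was measured in EGFR-mutant NSCLC lines that received the EGFR inhibitor either alone, followed by a test compound, or together with a fixed-dose test compound until the persister stage (10–21 days) and then drug-free medium. Medium was refreshed every 3–4 days until the inhibitor-only wells were confluent again.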

[2] = system: H1975
Summary of the method: as §1

[3] = system: HCC2279
Summary of the method: as §1

[4] = system: HCC2935
Summary of the method: as §1

[5] = system: HCC4006
Summary of the method: as §1

[6] = system: HCC827
Summary of the method: as §1

[7] = system: II-18
Summary of the method: as §1

C[C@@H]1COCCN1c1cc(C2([S@](C)(=N)=O)CC2)nc(-c2cc[nH]c3nccc2-3)n1 + C=CC(=O)Nc1cc(Nc2nccc(-c3cn(C)c4ccccc34)n2)c(OC)cc1N(C)CCN(C)C [osimertinib]
area under confluence curve ([1]; test compound dose 1000 nM, dosing schedule: sequential, osimertinib-only DTP control AUC in same experiment: 15001, DMSO control AUC in same experiment: 22064): 14300
area under confluence curve ([1]; test compound dose 1000 nM, dosing schedule: sequential, osimertinib-only DTP control AUC in same experiment: 15044, DMSO control AUC in same experiment: 30604): 12300
area under confluence curve ([1]; test compound dose 1000 nM, dosing schedule: upfront, osimertinib-only DTP control AUC in same experiment: 20672, DMSO control AUC in same experiment: 30604): 15900
area under confluence curve ([1]; test compound dose 1000 nM, dosing schedule: upfront, osimertinib-only DTP control AUC in same experiment: 24924, DMSO control AUC in same experiment: 22064): 16500

CN(C)C(=O)c1cc2cnc(Nc3ccc(N4CCNCC4)cn3)nc2n1C1CCCC1 [Ribociclib] + C=CC(=O)Nc1cc(Nc2nccc(-c3cn(C)c4ccccc34)n2)c(OC)cc1N(C)CCN(C)C [osimertinib]
area under confluence curve ([1]; test compound dose 300 nM, dosing schedule: sequential, osimertinib-only DTP control AUC in same experiment: 23366, DMSO control AUC in same experiment: 88996): 13600
area under confluence curve ([1]; test compound dose 300 nM, dosing schedule: upfront, osimertinib-only DTP control AUC in same experiment: 29852, DMSO control AUC in same experiment: 88996): 20500

Cc1cc(N2C[C@@H](C)N[C@@H](C)C2)ncc1-c1ccc(-c2nc3c(ccn3C)c(=O)[nH]2)cc1 + C=CC(=O)Nc1cc(Nc2nccc(-c3cn(C)c4ccccc34)n2)c(OC)cc1N(C)CCN(C)C [osimertinib]
area under confluence curve ([2]; test compound dose 1000 nM, dosing schedule: sequential, osimertinib-only DTP control AUC in same experiment: 15943, DMSO control AUC in same experiment: 20657): 12600
area under confluence curve ([2]; test compound dose 1000 nM, dosing schedule: upfront, osimertinib-only DTP control AUC in same experiment: 27804, DMSO control AUC in same experiment: 20657): 11600
area under confluence curve ([3]; test compound dose 1000 nM, dosing schedule: sequential, osimertinib-only DTP control AUC in same experiment: 15997, DMSO control AUC in same experiment: 40085): 7150
area under confluence curve ([3]; test compound dose 1000 nM, dosing schedule: upfront, osimertinib-only DTP control AUC in same experiment: 28057, DMSO control AUC in same experiment: 40085): 4140
area under confluence curve ([4]; test compound dose 1000 nM, dosing schedule: sequential, osimertinib-only DTP control AUC in same experiment: 7139, DMSO control AUC in same experiment: 15413): 3770
area under confluence curve ([4]; test compound dose 1000 nM, dosing schedule: upfront, osimertinib-only DTP control AUC in same experiment: 19044, DMSO control AUC in same experiment: 15413): 6190
area under confluence curve ([5]; test compound dose 1000 nM, dosing schedule: sequential, osimertinib-only DTP control AUC in same experiment: 14882, DMSO control AUC in same experiment: 10921): 6450
area under confluence curve ([5]; test compound dose 1000 nM, dosing schedule: upfront, osimertinib-only DTP control AUC in same experiment: 18913, DMSO control AUC in same experiment: 10921): 7770
area under confluence curve ([6]; test compound dose 1000 nM, dosing schedule: sequential, osimertinib-only DTP control AUC in same experiment: 18675, DMSO control AUC in same experiment: 48895): 2580
area under confluence curve ([6]; test compound dose 1000 nM, dosing schedule: upfront, osimertinib-only DTP control AUC in same experiment: 25542, DMSO control AUC in same experiment: 48895): 7720
area under confluence curve ([7]; test compound dose 1000 nM, dosing schedule: sequential, osimertinib-only DTP control AUC in same experiment: 21122, DMSO control AUC in same experiment: 7080): 1300
area under confluence curve ([7]; test compound dose 1000 nM, dosing schedule: upfront, osimertinib-only DTP control AUC in same experiment: 22894, DMSO control AUC in same experiment: 7080): 1140

Cn1cnc2c(F)c(Nc3ccc(Br)cc3Cl)c(C(=O)NOCCO)cc21 [Selumetinib] + C=CC(=O)Nc1cc(Nc2nccc(-c3cn(C)c4ccccc34)n2)c(OC)cc1N(C)CCN(C)C [osimertinib]
area under confluence curve ([2]; test compound dose 300 nM, dosing schedule: sequential, osimertinib-only DTP control AUC in same experiment: 12533, DMSO control AUC in same experiment: 14522): 2580
area under confluence curve ([2]; test compound dose 300 nM, dosing schedule: upfront, osimertinib-only DTP control AUC in same experiment: 18969, DMSO control AUC in same experiment: 14522): 10100
area under confluence curve ([3]; test compound dose 300 nM, dosing schedule: sequential, osimertinib-only DTP control AUC in same experiment: 15997, DMSO control AUC in same experiment: 40085): 8900
area under confluence curve ([3]; test compound dose 300 nM, dosing schedule: upfront, osimertinib-only DTP control AUC in same experiment: 28057, DMSO control AUC in same experiment: 40085): 9080
area under confluence curve ([4]; test compound dose 300 nM, dosing schedule: sequential, osimertinib-only DTP control AUC in same experiment: 7139, DMSO control AUC in same experiment: 15413): 12800
area under confluence curve ([4]; test compound dose 300 nM, dosing schedule: upfront, osimertinib-only DTP control AUC in same experiment: 19044, DMSO control AUC in same experiment: 15413): 9550
area under confluence curve ([5]; test compound dose 300 nM, dosing schedule: sequential, osimertinib-only DTP control AUC in same experiment: 14882, DMSO control AUC in same experiment: 10921): 9590
area under confluence curve ([5]; test compound dose 300 nM, dosing schedule: upfront, osimertinib-only DTP control AUC in same experiment: 18913, DMSO control AUC in same experiment: 10921): 11700
area under confluence curve ([6]; test compound dose 300 nM, dosing schedule: sequential, osimertinib-only DTP control AUC in same experiment: 18675, DMSO control AUC in same experiment: 48895): 11400
area under confluence curve ([6]; test compound dose 300 nM, dosing schedule: upfront, osimertinib-only DTP control AUC in same experiment: 25542, DMSO control AUC in same experiment: 48895): 11100
area under confluence curve ([7]; test compound dose 300 nM, dosing schedule: sequential, osimertinib-only DTP control AUC in same experiment: 21014, DMSO control AUC in same experiment: 18482): 16200
area under confluence curve ([7]; test compound dose 300 nM, dosing schedule: upfront, osimertinib-only DTP control AUC in same experiment: 27084, DMSO control AUC in same experiment: 18482): 14400
area under confluence curve ([1]; test compound dose 300 nM, dosing schedule: sequential, osimertinib-only DTP control AUC in same experiment: 14554, DMSO control AUC in same experiment: 49189): 10400
area under confluence curve ([1]; test compound dose 300 nM, dosing schedule: upfront, osimertinib-only DTP control AUC in same experiment: 24473, DMSO control AUC in same experiment: 49189): 11200

C[C@@]1(C(=O)Nc2ccc(F)nc2)CCCN1c1nc(Nc2cc(C3CC3)n[nH]2)c2cccn2n1 + C=CC(=O)Nc1cc(Nc2nccc(-c3cn(C)c4ccccc34)n2)c(OC)cc1N(C)CCN(C)C [osimertinib]
area under confluence curve ([2]; test compound dose 100 nM, dosing schedule: sequential, osimertinib-only DTP control AUC in same experiment: 22617, DMSO control AUC in same experiment: 16540): 13500
area under confluence curve ([2]; test compound dose 100 nM, dosing schedule: upfront, osimertinib-only DTP control AUC in same experiment: 28291, DMSO control AUC in same experiment: 16540): 12500
area under confluence curve ([3]; test compound dose 100 nM, dosing schedule: sequential, osimertinib-only DTP control AUC in same experiment: 26096, DMSO control AUC in same experiment: 14404): 24200
area under confluence curve ([3]; test compound dose 100 nM, dosing schedule: upfront, osimertinib-only DTP control AUC in same experiment: 33120, DMSO control AUC in same experiment: 14404): 34700
area under confluence curve ([4]; test compound dose 100 nM, dosing schedule: sequential, osimertinib-only DTP control AUC in same experiment: 22314, DMSO control AUC in same experiment: 19215): 22300
area under confluence curve ([4]; test compound dose 100 nM, dosing schedule: upfront, osimertinib-only DTP control AUC in same experiment: 29846, DMSO control AUC in same experiment: 19215): 22200
area under confluence curve ([5]; test compound dose 100 nM, dosing schedule: sequential, osimertinib-only DTP control AUC in same experiment: 12791, DMSO control AUC in same experiment: 18415): 11000
area under confluence curve ([5]; test compound dose 100 nM, dosing schedule: upfront, osimertinib-only DTP control AUC in same experiment: 17269, DMSO control AUC in same experiment: 18415): 9040
area under confluence curve ([6]; test compound dose 100 nM, dosing schedule: sequential, osimertinib-only DTP control AUC in same experiment: 15330, DMSO control AUC in same experiment: 21320): 12600
area under confluence curve ([6]; test compound dose 100 nM, dosing schedule: upfront, osimertinib-only DTP control AUC in same experiment: 20798, DMSO control AUC in same experiment: 21320): 23300
area under confluence curve ([7]; test compound dose 100 nM, dosing schedule: sequential, osimertinib-only DTP control AUC in same experiment: 8624, DMSO control AUC in same experiment: 11834): 533
area under confluence curve ([7]; test compound dose 100 nM, dosing schedule: upfront, osimertinib-only DTP control AUC in same experiment: 10856, DMSO control AUC in same experiment: 11834): 1400

Cc1cc(Nc2ncnc3ccc(NC4=NC(C)(C)CO4)cc23)ccc1Oc1ccn2ncnc2c1 [Tucatinib] + C=CC(=O)Nc1cc(Nc2nccc(-c3cn(C)c4ccccc34)n2)c(OC)cc1N(C)CCN(C)C [osimertinib]
area under confluence curve ([1]; test compound dose 1000 nM, dosing schedule: sequential, osimertinib-only DTP control AUC in same experiment: 13992, DMSO control AUC in same experiment: 30002): 11100
area under confluence curve ([1]; test compound dose 1000 nM, dosing schedule: sequential, osimertinib-only DTP control AUC in same experiment: 16279, DMSO control AUC in same experiment: 29345): 17500
area under confluence curve ([1]; test compound dose 1000 nM, dosing schedule: upfront, osimertinib-only DTP control AUC in same experiment: 19769, DMSO control AUC in same experiment: 29345): 18600
area under confluence curve ([1]; test compound dose 1000 nM, dosing schedule: upfront, osimertinib-only DTP control AUC in same experiment: 22377, DMSO control AUC in same experiment: 30002): 17200

Reference: the supplement of paper PMC9794691
